# According to PubChem BioAssay AID1159580 (chemical genetic matrix, 2015):
# “And” between values parts separate entries of the source, which are not always exact repeats. Equal values may be shown once. Among all 5,500 compounds or so, about 2,000 (36%) were called active. Inconclusive results (about 18%) are left out. This is one part of the list. A number with no mark means an inactive call. Rule as the data show it: active = normalized growth mostly below about 0.91 (no sharp cut-off); inconclusive = no clear call, values can overlap the other calls; inactive = mostly above about 0.92.
# Test: chemical genetic growth profiling, strain panel (AID 1159580);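 also: tested at 20 µM; growth read once vehicle control cultures reached saturation at 30 °C; 1 = growth at the plate median or of vehicle wells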
# Details: S. cerevisiae deletion strains, growth OD
smiles,measurement,setting,value
COc1cc(O)c(C(=O)O)c(O)c1,normalized growth,"locus YAL013W, strain DEP1, stronger effect = lower value",1
same,normalized growth,"locus YAL021C, strain ccr4, stronger effect = lower value",0.992
same,normalized growth,"locus YAL026C, strain drs2, stronger effect = lower value",0.995
same,normalized growth,"locus YAL030W, strain snc1, stronger effect = lower value",0.99
same,normalized growth,"locus YBL061C, strain skt5, stronger effect = lower value",1
same,normalized growth,"locus YBR009C, strain hhf1, stronger effect = lower value",1
same,normalized growth,"locus YBR021W, strain FUR4, stronger effect = lower value",1.02
same,normalized growth,"locus YBR023C, strain chs3, stronger effect = lower value",0.998
same,normalized growth,"locus YBR171W, strain sec66, stronger effect = lower value",0.971
same,normalized growth,"locus YBR229C, strain ROT2, stronger effect = lower value",0.995
same,normalized growth,"locus YBR231C, strain swc5, stronger effect = lower value",1
same,normalized growth,"locus YBR279W, strain paf1, stronger effect = lower value",0.998
same,normalized growth,"locus YCL011C, strain gbp2, stronger effect = lower value",0.988
same,normalized growth,"locus YCL016C, strain dcc1, stronger effect = lower value",0.991
same,normalized growth,"locus YCL029C, strain bik1, stronger effect = lower value",1.01
same,normalized growth,"locus YCL061C, strain MRC1, stronger effect = lower value",0.979
same,normalized growth,"locus YCL069W, strain vba3, stronger effect = lower value",0.99
same,normalized growth,"locus YCR088W, strain abp1, stronger effect = lower value",0.984
same,normalized growth,"locus YDL005C, strain med2, stronger effect = lower value",0.976
same,normalized growth,"locus YDL035C, strain GPR1, stronger effect = lower value",1.02
same,normalized growth,"locus YDL040C, strain nat1, stronger effect = lower value",0.999
same,normalized growth,"locus YDL074C, strain BRE1, stronger effect = lower value",1.02
same,normalized growth,"locus YDL101C, strain DUN1, stronger effect = lower value",1
same,normalized growth,"locus YDL134C, strain PPH21, stronger effect = lower value",1
same,normalized growth,"locus YDL185W, strain tfp1, stronger effect = lower value",0.949
same,normalized growth,"locus YDL192W, strain arf1, stronger effect = lower value",1.02
same,normalized growth,"locus YDR001C, strain nth1, stronger effect = lower value",0.98
same,normalized growth,"locus YDR069C, strain doa4, stronger effect = lower value",1.01
same,normalized growth,"locus YDR101C, strain arx1, stronger effect = lower value",1.01
same,normalized growth,"locus YDR137W, strain rgp1, stronger effect = lower value",0.974
same,normalized growth,"locus YDR150W, strain NUM1, stronger effect = lower value",1
same,normalized growth,"locus YDR159W, strain sac3, stronger effect = lower value",1.01
same,normalized growth,"locus YDR162C, strain NBP2, stronger effect = lower value",1.01
same,normalized growth,"locus YDR195W, strain ref2",0.987
same,normalized growth,"locus YDR297W, strain sur2, stronger effect = lower value",1
same,normalized growth,"locus YDR318W, strain mcm21, stronger effect = lower value",1.02
same,normalized growth,"locus YDR334W, strain swr1, stronger effect = lower value",0.999
same,normalized growth,"locus YDR335W, strain msn5, stronger effect = lower value",0.992
same,normalized growth,"locus YDR388W, stronger effect = lower value",1
same,normalized growth,"locus YDR392W, strain spt3, stronger effect = lower value",1.01
same,normalized growth,"locus YDR502C, strain sam2, stronger effect = lower value",0.998
same,normalized growth,"locus YEL003W, strain gim4, stronger effect = lower value",1
same,normalized growth,"locus YEL037C, strain rad23, stronger effect = lower value",0.985
same,normalized growth,"locus YEL061C, strain CIN8 (second series), stronger effect = lower value",0.981
same,normalized growth,"locus YEL061C, strain CIN8, stronger effect = lower value",1
same,normalized growth,"locus YER015W, strain faa2, stronger effect = lower value",0.99
same,normalized growth,"locus YER016W, strain bim1, stronger effect = lower value",0.989
same,normalized growth,"locus YER110C, stronger effect = lower value",1.02
same,normalized growth,"locus YER111C, strain swi4, stronger effect = lower value",0.987
same,normalized growth,"locus YER155C, strain BEM2 (second series), stronger effect = lower value",0.978
same,normalized growth,"locus YER155C, strain BEM2, stronger effect = lower value",0.987
same,normalized growth,"locus YER167W, strain BCK2, stronger effect = lower value",1.03
same,normalized growth,"locus YFR010W, strain ubp6, stronger effect = lower value",1.01
same,normalized growth,"locus YGL078C, strain dbp3, stronger effect = lower value",0.973
same,normalized growth,"locus YGL086W, strain mad1, stronger effect = lower value",1.01
same,normalized growth,"locus YGL167C, strain pmr1, stronger effect = lower value",0.989
same,normalized growth,"locus YGL173C, strain kem1, stronger effect = lower value",0.997
same,normalized growth,"locus YGL227W, strain vid30, stronger effect = lower value",0.982
same,normalized growth,"locus YGL240W, strain doc1, stronger effect = lower value",0.995
same,normalized growth,"locus YGL248W, strain PDE1, stronger effect = lower value",1.01
same,normalized growth,"locus YGL253W, strain hxk2, stronger effect = lower value",0.979
same,normalized growth,"locus YGR078C, strain PAC10, stronger effect = lower value",1.01
same,normalized growth,"locus YGR135W, strain pre9, stronger effect = lower value",1.01
same,normalized growth,"locus YGR229C, strain SMI1, stronger effect = lower value",1.02
same,normalized growth,"locus YGR252W, strain gcn5, stronger effect = lower value",1
same,normalized growth,"locus YHR013C, strain ard1, stronger effect = lower value",0.998
same,normalized growth,"locus YHR027C, strain rpn1, stronger effect = lower value",0.978
same,normalized growth,"locus YHR030C, strain SLT2, stronger effect = lower value",0.996 and 0.881
same,normalized growth,"locus YHR079C, strain IRE1 (second series), stronger effect = lower value",1.01
same,normalized growth,"locus YHR079C, strain IRE1, stronger effect = lower value",0.839 (active)
same,normalized growth,"locus YHR094C, strain hxt1, stronger effect = lower value",0.997
same,normalized growth,"locus YHR129C, strain ARP1, stronger effect = lower value",0.991
same,normalized growth,"locus YHR142W, strain chs7, stronger effect = lower value",1.01
same,normalized growth,"locus YHR200W, strain rpn10, stronger effect = lower value",1
same,normalized growth,"locus YIL066C, strain RNR3, stronger effect = lower value",0.993
same,normalized growth,"locus YIL073C, strain SPO22, stronger effect = lower value",1.09
same,normalized growth,"locus YIL125W, strain kgd1, stronger effect = lower value",0.979
same,normalized growth,"locus YIR030C, strain dcg1, stronger effect = lower value",1.01
same,normalized growth,"locus YJL092W, strain hpr5, stronger effect = lower value",0.966
same,normalized growth,"locus YJL095W, strain BCK1 (second series), stronger effect = lower value",0.998
same,normalized growth,"locus YJL095W, strain BCK1, stronger effect = lower value",1 and 0.914
same,normalized growth,"locus YJL115W, strain asf1, stronger effect = lower value",0.979
same,normalized growth,"locus YJL129C, strain trk1, stronger effect = lower value",1
same,normalized growth,"locus YJL134W, strain LCB3, stronger effect = lower value",0.993
same,normalized growth,"locus YJL154C, strain vps35, stronger effect = lower value",0.976
same,normalized growth,"locus YJL164C, strain tpk1, stronger effect = lower value",1.02
same,normalized growth,"locus YJL166W, strain qcr8, stronger effect = lower value",1
same,normalized growth,"locus YJL168C, strain set2, stronger effect = lower value",0.993
same,normalized growth,"locus YJL187C, strain SWE1 (second series), stronger effect = lower value",1.01
same,normalized growth,"locus YJL187C, strain SWE1, stronger effect = lower value",0.996
same,normalized growth,"locus YJR043C, strain POL32, stronger effect = lower value",1.04
same,normalized growth,"locus YJR066W, strain TOR1, stronger effect = lower value",0.841
